PubChem BioAssay (NCATS)
Values joined by “and” are separate entries in the source; they are usually repeats but may differ in a detail not shown here. Equal entries are not always repeated. Records with an inconclusive call do not appear. Active and inactive are the calls of the source. Unless noted, the call rests on the fitted dose curve; in most records, active means well fitted curve in the direction sought with a large enough effect; inconclusive means small, poorly fitted or top-dose-only effect, or another doubt; inactive means no such curve, though single readings can be large; an effect the other way counts as inactive or inconclusive.

What was measured:
[1] = target: Ubiquitin carboxyl-terminal hydrolase 1 (Homo sapiens) (UniProt O94782); test: Inhibitors of USP1/UAF1: Pilot qHTS (AID 504865);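 further: rhodamine fluorescence freed from ubiquitin-rhodamine substrate followed over time; top concentration of the series differs between compounds; on the % scale 0 is the no-effect control and ±100 the full control effect; nearly all actives have a fitted effect of over 35% in size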
Summary of the method: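 USP1/UAF1 complex at 1 nM preincubated 15 min at room temperature with compound, then Ub-Rho substrate added at 150 nM final. Fluorescence (480/540 nm) read kinetically in 50 mM HEPES pH 7.8, 0.5 mM EDTA, 1 mM TCEP, 0.1 mg/ml BSA, 0.01% Tween-20.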

[2] = Cell Viability - LYMP2-001 (AID 921);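 further: series mostly up to about 92 µM; 0% = DMSO only and full inhibition = tetraoctylammonium bromide control wells; nearly all actives have a fitted effect of over 70% in size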
Summary of the method: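 Human lymphoblastoid LYMP2-001 cells, 2500 per well, in complete medium, treated 24 h at 37 C. Viability from cellular ATP by CellTiter-Glo luminescence; AC50 from Hill-equation fits of qHTS concentration-response.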

[3] = MultiTox-Fluor Cytotoxicity Assay - LYMP1-001 - Live Cells (AID 947);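 further: 0% = DMSO only and full inhibition = tetraoctylammonium bromide control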
[4] = MultiTox-Fluor Cytotoxicity Assay - LYMP1-002 - Dead Cells (AID 960);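 further: 0% = DMSO and 100% = tetraoctylammonium bromide; nearly all actives have a fitted effect of over 60% in size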
Summary of the method: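 Human lymphoblastoid cells (LYMP1-002), 2500/well in complete medium, were exposed to compounds for 16 hr at 37 C. Dead-cell protease activity was read as bis-AAF-R110 fluorescence (Ex/Em 485/520), normalized to DMSO and 15 uM tetraoctylammonium bromide; AC50 from Hill fits.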

[5] = Cell Viability - LYMP1-003 - Assay at 24 hr (AID 963);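 further: plate controls were DMSO only for no effect and tetraoctylammonium bromide positive control for full effect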
Summary of the method: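 Human lymphoblastoid LYMP1-003 cells (2500/well) were rested 5 hr at 37 C, then exposed to compounds in complete medium for 24 hr at 37 C. Cellular ATP was quantified by CellTiter-Glo luminescence, and AC50 values came from Hill fits of concentration-response data.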

[6] = target: Estrogen receptor (Homo sapiens) (UniProt P03372); test: qHTS assay for small molecule antagonists of estrogen receptor alpha signaling (AID 588513; active means well fitted curve in the direction sought with a large enough effect in the signal ratio, with a control signal flat, not every such curve was filed as active; the % refers to the signal ratio; further: on the % scale 0 is the no-effect control and ±100 the full control effect)
Summary of the method: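 ER-alpha-UAS-bla GripTite HEK 293 cells in 2% charcoal/dextran-treated FBS medium; compounds titrated (1:2, duplicate), then stimulated with 0.5 nM 17-beta-estradiol for 18 h at 37C. CCF4 beta-lactamase fluorescence; Hill-fit IC50 and efficacy.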

[7] = target: Estrogen receptor (Homo sapiens) (UniProt P03372); test: qHTS assay for small molecule agonists of estrogen receptor alpha signaling (AID 588514; calls by dose curve;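 further: 0% = vehicle only and 100% = reference agonist; nearly all actives have a fitted effect of over 70% in size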)
Summary of the method: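 ER-alpha-UAS-bla GripTite HEK 293 cells in medium with 2% charcoal/dextran-treated FBS were treated with compound titrations at 37 C for 18 hrs; beta-lactamase reporter read by CCF4 fluorescence after 2 hrs at RT.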

[8] = target: Peroxisome proliferator-activated receptor gamma (Homo sapiens) (UniProt P37231); test: qHTS assay for small molecule agonists of peroxisome proliferator-activated receptor gamma signaling (AID 588536; active means well fitted curve in the direction sought with a large enough effect in the signal ratio, with a control signal flat, not every such curve was filed as active; the % refers to the signal ratio;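 further: 0% = DMSO basal wells and 100% = rosiglitazone at 2 µM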)
Summary of the method: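 HEK293 UAS-bla reporter line, 1% charcoal/dextran FBS; titration, 16 h, 37 C; CCF4 loading 2 h RT; fluorescence 460/530 nm. Normalized to rosiglitazone 2 uM = 100%, DMSO = 0%.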

[9] = target: Peroxisome proliferator-activated receptor gamma (Homo sapiens) (UniProt P37231); test: qHTS assay for small molecule antagonists of peroxisome proliferator-activated receptor gamma signaling (AID 588537; active means well fitted inhibition curve with a large enough effect in the signal ratio, with a control signal flat, not every such curve was filed as active; the % refers to the signal ratio;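 further: reporter cells co-stimulated with 50 nM rosiglitazone agonist during compound treatment; % of control where 0% means no effect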)
Summary of the method: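 Step one: plate 3000 HEK293 UAS-bla cells per well in medium with 1% stripped serum and hold 6-6.5 h at 37 C. Step two: add compound and 50 nM agonist for 16 h. Step three: CCF4 loading, fluorescence read.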

[10] = qHTS assay for small molecule agonists of retinoid X receptor alpha signaling (AID 588544; calls by dose curve;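 on activation: 0% = DMSO basal wells and 100% = reference agonist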); details: HEK293T RXRa-UAS-bla, beta-lactamase reporter, 18 h; 530 nm emission
[11] = target: Retinoic acid receptor RXR-alpha (Homo sapiens) (UniProt P19793); test: as above
[12] = target: Thyroid hormone receptor beta (Homo sapiens) (UniProt P10828); test: qHTS assay for small molecule agonists of thyroid hormone receptor beta signaling (AID 588545; calls by dose curve)
Summary of the method: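 Agonist activity was read as beta-lactamase CCF4 fluorescence (405 ex, 460/530 em), scaled between DMSO (0%) and 10 nM T3 (100%), then Hill-fitted for EC50 and efficacy. HEK 293 TR-UAS-bla cells in 2% charcoal/dextran FBS medium were exposed 18 h at 37 C.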

[13] = target: Thyroid hormone receptor beta (Homo sapiens) (UniProt P10828); test: qHTS assay for small molecule antagonists of thyroid hormone receptor beta signaling (AID 588547; active means well fitted inhibition curve with a large enough effect in the signal ratio, with a control signal flat, not every such curve was filed as active; the % refers to the signal ratio;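 further: cells stimulated with 0.4 nM T3 agonist during compound exposure; series mostly up to about 77 µM; on the % scale 0 is the no-effect control and ±100 the full control effect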); details: TR-UAS-bla HEK293, beta-lactamase ratio, antagonist mode, 18 h
Summary of the method: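 TR-UAS-bla GripTite HEK293 cells in 2% charcoal/dextran FBS medium; compounds 0.59 nM to 92 uM with T3 at 0.4nM final, 18 h at 37 C. Beta-lactamase read by CCF4 fluorescence (460/530 nm); Hill fits gave IC50 and efficacy.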

[14] = target: Voltage-gated inwardly rectifying potassium channel KCNH2 (Homo sapiens) (UniProt Q12809); test: qHTS Assay for Small Molecule Inhibitors of the Human hERG Channel Activity (AID 588834);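 further: top concentration of the series differs between compounds; on the % scale 0 is the no-effect control and ±100 the full control effect; lower thallium flux fluorescence means stronger hERG block; nearly all actives have a fitted effect of over 50% in size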
Summary of the method: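 U2OS cells BacMam-transduced with hERG, 2000 cells/well, compound ~10 min at 37 °C before stimulation buffer. FluxOR thallium flux fluorescence read kinetically on FDSS; decrease indicates block; AC50 from Hill fits.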

[15] = qHTS assay for small molecule activators of the p53 signaling pathway (AID 651743; active means well fitted activation curve with a large enough effect in the signal ratio, not every such curve was filed as active; the % refers to the signal ratio; further: series mostly up to about 92 µM; % of control where 0% means no effect); details: HCT-116 p53RE-bla, beta-lactamase FRET ratio, 16 h; activation: stronger effect = higher value
Summary of the method: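 HCT-116 p53RE-bla, 4,000 cells/well; 5 h settle; cpd/DMSO 16 h, 37 C; LiveBLAzer B/G 2 h RT; fluorescence intensity.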

[16] = target: Tumor necrosis factor (Homo sapiens) (UniProt P01375); test: qHTS assay to identify small molecules that stimulate Tumor Necrosis Factor-alpha (TNF-alpha) secretion (AID 651757; active means well fitted curve in the direction sought with a large enough effect in the signal ratio; the % refers to the signal ratio; further: 0% is about no effect)
Summary of the method: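 THP-1 cells were exposed to compounds for 17 hrs at 37 C, after which secreted TNF-alpha was measured by homogeneous HTRF (TR-FRET) using cryptate- and XL665-labeled anti-TNF-alpha antibodies, read after 3 hr at room temperature.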

[17] = qHTS assay for small molecule antagonists of the retinoid-related orphan receptor gamma (ROR-gamma) signaling pathway - cell viability counter screen (AID 720652; active means well fitted curve in the direction sought with a large enough effect in the repeat runs; an effect the other way counts as inactive or inconclusive;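 further: CHO reporter cells with doxycycline-induced ROR-gamma expression; series mostly up to about 92 µM; compound exposure lasted 16 hr before ATP read; on the % scale 0 is the no-effect control and ±100 the full control effect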)
Summary of the method: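 Counter screen in CHO cells carrying TET-inducible ROR-gamma and an ROR response element-luciferase reporter; cells plated 5 hr, compound pinned, doxycycline added, then 16 hr at 37 C. Viability read as intracellular ATP by CellTiter-Glo luminescence.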

[18] = qHTS assay for cell viability of the p53RE-bla HCT-116 cell line (AID 743292); further: on the % scale 0 is the no-effect control and ±100 the full control effect; nearly all actives have a fitted effect of over 55% in size
Summary of the method: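 Quantitative high-throughput format: compounds in DMSO were pinned onto p53RE-bla HCT-116 cells (4,000/well) and incubated 16 h at 37 C. Total intracellular ATP, read by CellTiter-Glo luminescence, reflects viable cell number.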

[19] = target: Nuclear receptor subfamily 1 group I member 2 (Rattus norvegicus) (UniProt Q9R1A7); test: qHTS assay for small molecule activators of the rat pregnane X receptor (rPXR) signaling pathway (AID 651751; call rule not given here; further: 0% is about no effect); details: rPXR reporter cells, luciferase (One-Glo), 24 h
[20] = qHTS assay for small molecule disruptors of the mitochondrial membrane potential - 1 hr assay (AID 651754; calls by dose curve; further: on the % scale 0 is the no-effect control and ±100 the full control effect; nearly all actives have a fitted effect of over 35% in size)
Summary of the method: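 HepG2 cells, attached overnight at 37C, were exposed to compound or DMSO vehicle for 1 hr at 37C, 5% CO2, then stained with Mito-MPS dye for 30 min. Red aggregate versus green monomer fluorescence reports membrane potential.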

Chain of Ubiquitin carboxyl-terminal hydrolase 1 (Homo sapiens) (O94782 whole entry, looked up): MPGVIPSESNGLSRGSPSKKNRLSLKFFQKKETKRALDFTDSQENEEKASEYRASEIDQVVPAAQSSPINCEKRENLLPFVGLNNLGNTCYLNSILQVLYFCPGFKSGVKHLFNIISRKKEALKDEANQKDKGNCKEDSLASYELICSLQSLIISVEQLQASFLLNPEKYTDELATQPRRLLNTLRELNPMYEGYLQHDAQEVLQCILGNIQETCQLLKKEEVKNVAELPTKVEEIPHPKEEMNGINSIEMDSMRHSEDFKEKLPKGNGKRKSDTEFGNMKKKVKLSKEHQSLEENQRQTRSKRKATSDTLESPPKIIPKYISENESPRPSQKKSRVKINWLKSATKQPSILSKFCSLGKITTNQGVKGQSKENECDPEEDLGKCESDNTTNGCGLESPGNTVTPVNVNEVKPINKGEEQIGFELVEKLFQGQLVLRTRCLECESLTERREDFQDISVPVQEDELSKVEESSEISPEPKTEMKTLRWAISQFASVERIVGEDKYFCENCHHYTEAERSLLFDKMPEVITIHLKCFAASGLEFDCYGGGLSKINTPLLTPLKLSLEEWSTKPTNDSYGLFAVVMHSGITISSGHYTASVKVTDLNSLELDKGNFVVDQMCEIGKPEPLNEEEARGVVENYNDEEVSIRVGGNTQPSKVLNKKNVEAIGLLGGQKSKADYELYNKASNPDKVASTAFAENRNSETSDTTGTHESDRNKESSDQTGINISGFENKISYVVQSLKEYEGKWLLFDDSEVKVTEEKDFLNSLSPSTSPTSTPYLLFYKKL
Chain of Tumor necrosis factor (Homo sapiens) (P01375 whole entry, looked up): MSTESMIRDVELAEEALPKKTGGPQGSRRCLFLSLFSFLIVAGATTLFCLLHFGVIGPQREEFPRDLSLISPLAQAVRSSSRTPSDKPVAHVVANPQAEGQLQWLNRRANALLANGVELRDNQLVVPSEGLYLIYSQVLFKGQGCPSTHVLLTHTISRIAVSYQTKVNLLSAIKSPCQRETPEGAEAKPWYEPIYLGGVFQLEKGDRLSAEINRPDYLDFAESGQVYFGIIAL
Chain of Voltage-gated inwardly rectifying potassium channel KCNH2 (Homo sapiens) (Q12809 whole entry, looked up): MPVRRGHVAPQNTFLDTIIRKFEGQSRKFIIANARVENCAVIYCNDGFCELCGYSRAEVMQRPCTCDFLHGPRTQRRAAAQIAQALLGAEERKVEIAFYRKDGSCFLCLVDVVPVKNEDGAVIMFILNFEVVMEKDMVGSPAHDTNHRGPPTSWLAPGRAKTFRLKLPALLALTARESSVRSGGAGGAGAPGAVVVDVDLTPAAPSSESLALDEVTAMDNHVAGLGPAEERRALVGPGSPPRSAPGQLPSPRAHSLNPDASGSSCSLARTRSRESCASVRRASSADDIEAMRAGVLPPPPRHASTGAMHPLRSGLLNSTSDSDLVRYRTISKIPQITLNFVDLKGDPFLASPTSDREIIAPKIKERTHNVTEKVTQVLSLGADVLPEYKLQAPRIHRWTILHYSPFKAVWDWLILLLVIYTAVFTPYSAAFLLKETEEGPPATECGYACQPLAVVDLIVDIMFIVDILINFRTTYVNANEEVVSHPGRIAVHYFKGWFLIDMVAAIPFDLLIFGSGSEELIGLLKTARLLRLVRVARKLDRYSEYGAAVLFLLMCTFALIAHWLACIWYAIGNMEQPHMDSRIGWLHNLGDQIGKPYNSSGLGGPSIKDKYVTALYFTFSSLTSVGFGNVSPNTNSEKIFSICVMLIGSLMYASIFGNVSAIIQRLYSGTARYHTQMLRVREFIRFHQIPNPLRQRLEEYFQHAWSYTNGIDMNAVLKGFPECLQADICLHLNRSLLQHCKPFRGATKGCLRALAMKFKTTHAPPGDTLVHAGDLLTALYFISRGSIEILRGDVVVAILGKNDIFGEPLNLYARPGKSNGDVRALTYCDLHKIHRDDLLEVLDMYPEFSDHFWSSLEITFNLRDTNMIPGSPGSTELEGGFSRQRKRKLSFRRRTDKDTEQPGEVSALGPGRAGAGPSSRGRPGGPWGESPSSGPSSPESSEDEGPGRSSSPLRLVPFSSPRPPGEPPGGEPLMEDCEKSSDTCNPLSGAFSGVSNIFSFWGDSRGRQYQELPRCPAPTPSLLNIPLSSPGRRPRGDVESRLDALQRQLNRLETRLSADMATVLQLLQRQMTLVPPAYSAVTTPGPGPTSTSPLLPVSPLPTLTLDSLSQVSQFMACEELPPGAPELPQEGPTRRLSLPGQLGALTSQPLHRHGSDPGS
Chain of Nuclear receptor subfamily 1 group I member 2 (Rattus norvegicus) (Q9R1A7 whole entry, looked up): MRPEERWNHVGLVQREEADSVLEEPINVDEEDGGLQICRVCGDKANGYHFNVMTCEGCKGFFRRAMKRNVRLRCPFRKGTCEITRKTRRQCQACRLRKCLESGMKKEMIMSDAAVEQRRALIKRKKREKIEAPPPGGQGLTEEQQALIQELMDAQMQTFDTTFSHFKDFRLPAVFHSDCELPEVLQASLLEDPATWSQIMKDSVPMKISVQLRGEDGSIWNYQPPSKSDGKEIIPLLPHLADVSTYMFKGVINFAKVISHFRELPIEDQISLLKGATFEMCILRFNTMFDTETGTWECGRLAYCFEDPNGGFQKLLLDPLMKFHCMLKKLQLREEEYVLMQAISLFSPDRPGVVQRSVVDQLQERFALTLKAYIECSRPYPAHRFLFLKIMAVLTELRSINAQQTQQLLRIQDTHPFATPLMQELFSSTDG
Chain of Thyroid hormone receptor beta (Homo sapiens) (P10828 whole entry, looked up): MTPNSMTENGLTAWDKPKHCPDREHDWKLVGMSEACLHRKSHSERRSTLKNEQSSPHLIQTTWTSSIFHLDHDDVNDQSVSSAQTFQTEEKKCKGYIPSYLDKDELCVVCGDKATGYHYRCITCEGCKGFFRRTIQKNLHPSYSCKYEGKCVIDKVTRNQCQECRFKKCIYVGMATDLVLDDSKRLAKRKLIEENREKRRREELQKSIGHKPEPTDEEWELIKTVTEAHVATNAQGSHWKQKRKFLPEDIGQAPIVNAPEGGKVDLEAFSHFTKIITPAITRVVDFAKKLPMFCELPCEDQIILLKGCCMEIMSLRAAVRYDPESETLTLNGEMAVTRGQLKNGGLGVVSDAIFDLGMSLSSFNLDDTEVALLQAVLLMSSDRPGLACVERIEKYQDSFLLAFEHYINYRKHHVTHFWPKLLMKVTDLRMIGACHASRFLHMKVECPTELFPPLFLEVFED
Chain of Retinoic acid receptor RXR-alpha (Homo sapiens) (P19793 whole entry, looked up): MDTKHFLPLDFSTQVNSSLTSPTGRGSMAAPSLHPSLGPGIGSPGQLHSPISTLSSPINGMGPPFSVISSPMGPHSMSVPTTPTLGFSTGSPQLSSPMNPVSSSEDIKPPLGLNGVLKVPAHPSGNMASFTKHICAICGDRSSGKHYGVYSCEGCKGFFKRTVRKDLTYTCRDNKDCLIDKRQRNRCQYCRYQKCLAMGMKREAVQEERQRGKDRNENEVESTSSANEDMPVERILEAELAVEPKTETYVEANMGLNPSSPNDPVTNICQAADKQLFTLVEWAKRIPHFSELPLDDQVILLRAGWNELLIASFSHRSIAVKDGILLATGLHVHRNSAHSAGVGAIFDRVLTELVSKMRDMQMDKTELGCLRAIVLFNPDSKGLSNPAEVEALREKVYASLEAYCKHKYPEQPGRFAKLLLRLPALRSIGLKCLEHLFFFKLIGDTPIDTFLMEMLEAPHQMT
Chain of Peroxisome proliferator-activated receptor gamma (Homo sapiens) (P37231 whole entry, looked up): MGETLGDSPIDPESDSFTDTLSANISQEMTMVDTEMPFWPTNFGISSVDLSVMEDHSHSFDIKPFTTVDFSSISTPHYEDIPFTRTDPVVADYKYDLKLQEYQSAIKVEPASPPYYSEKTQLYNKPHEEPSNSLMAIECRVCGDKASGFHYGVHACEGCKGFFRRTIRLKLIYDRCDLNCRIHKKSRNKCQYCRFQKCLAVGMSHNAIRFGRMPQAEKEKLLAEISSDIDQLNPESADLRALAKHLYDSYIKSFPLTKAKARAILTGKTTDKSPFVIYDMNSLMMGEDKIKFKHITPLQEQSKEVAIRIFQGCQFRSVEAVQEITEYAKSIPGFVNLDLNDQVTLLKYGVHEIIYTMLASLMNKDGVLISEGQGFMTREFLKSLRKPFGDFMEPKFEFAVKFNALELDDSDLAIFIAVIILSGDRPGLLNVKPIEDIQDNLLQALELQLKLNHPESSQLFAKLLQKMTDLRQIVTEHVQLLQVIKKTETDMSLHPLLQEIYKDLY
Chain of Estrogen receptor (Homo sapiens) (P03372 whole entry, looked up): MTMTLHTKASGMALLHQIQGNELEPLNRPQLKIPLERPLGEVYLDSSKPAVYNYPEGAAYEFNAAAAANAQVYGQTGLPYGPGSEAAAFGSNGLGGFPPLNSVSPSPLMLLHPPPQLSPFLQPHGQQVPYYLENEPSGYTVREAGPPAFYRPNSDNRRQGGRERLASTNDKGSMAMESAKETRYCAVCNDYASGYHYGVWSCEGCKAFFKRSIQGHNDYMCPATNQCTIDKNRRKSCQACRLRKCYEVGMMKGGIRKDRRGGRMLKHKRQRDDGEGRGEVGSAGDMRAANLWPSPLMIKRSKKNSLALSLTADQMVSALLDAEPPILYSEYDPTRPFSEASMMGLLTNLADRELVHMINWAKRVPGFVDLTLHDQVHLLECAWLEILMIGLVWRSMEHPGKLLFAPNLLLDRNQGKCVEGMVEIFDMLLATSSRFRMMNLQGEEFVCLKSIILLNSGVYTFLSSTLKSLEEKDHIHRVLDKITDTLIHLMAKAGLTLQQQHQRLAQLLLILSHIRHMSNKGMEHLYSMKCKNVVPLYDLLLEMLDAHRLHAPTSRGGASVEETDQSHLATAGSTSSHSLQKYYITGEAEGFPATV

COc1ccc2[nH]cc(CCNc3nc(-c4c(C)noc4C)nc4ccccc34)c2c1
inactive: Potency [1]

c1ccc2c(c1)[nH]c1ccccc12
inactive: Potency [2] | Potency [3] | Potency [4] | Potency [5] | Potency [6] | Potency [7] | outcome [8] | outcome [9] | outcome [11] | outcome [12] | activity change % (negative = inhibition) [13] 1.02% and -10.3% | Potency [14] | activation [15] 0.0697% and -3.97% | outcome [16] | Potency [17] | Potency [18] | max response [19] -0.192% and 1.32%
2.28% and -6.27%: max response [10]

Cc1ccc(N)c([N+](=O)[O-])c1
-17.4% and -9.33%: max response [10]
inactive: Potency [2] | Potency [4] | Potency [5] | Potency [6] | Potency [7] | outcome [8] | outcome [9] | outcome [11] | outcome [12] | activity change % (negative = inhibition) [13] -3.23% | Potency [14] | Potency [20] | outcome [16] | Potency [17] | Potency [18] | max response [19] -2.15% and -2.21%

COc1ccc2[nH]cc(CCNc3ncncc3-c3ccccc3C(F)(F)F)c2c1
inactive: Potency [1]

CCO
inactive: Potency [2] | Potency [3] | Potency [5] | Potency [6] | Potency [7] | outcome [8] | outcome [9] | outcome [11] | outcome [12] | activity change % (negative = inhibition) [13] -1.42% | Potency [14] | activation [15] -1.86% | Potency [20] | outcome [16] | Potency [17] | Potency [18] | max response [19] 0.289%
1.82%: max response [10]

COc1ccccc1CNc1ccnc(-c2cccnc2)n1
inactive: Potency [1]

CNc1ncncc1-c1ccccc1CN(C)C
inactive: Potency [1]

CN(C)c1ccc(-c2cncnc2NCCc2cnc[nH]2)cc1
inactive: Potency [1]

NC1=NC(S)C2N=CN=C2N1 (stereo not given)
inactive: Potency [1] | outcome [12] | activity change % (negative = inhibition) [13] 18.1% | Potency [14] | Potency [20] | max response [19] -3.62%

OCCNCCO
inactive: Potency [2] | Potency [3] | Potency [4] | Potency [5] | Potency [6] | Potency [7] | outcome [11] | Potency [14] | Potency [20] | outcome [16] | Potency [17] | Potency [18]
-28.3% and -18.3%: max response [10]

COc1ccccc1-c1nc(NC2CC2)c2ccccc2n1
inactive: Potency [1]

c1ccccc1
inactive: Potency [2] | Potency [3] | Potency [4] | Potency [5] | Potency [6] | Potency [7] | outcome [8] | outcome [9] | outcome [12] | activation [15] 0.891% [middle of 4 runs] | Potency [20] | outcome [16] | Potency [18]

CCC(O)OC(O)CC (stereo not given)
inactive: Potency [2] | Potency [3] | Potency [4] | Potency [5] | Potency [6] | Potency [7] | outcome [8] | outcome [9] | outcome [11] | outcome [12] | activity change % (negative = inhibition) [13] -5.47% [middle of 4 runs] | Potency [14] | activation [15] 0.0103% [middle of 4 runs] | Potency [20] | outcome [16] | Potency [17] | Potency [18] | max response [19] -0.225% [middle of 4 runs]
-2.11% and -3.85% and -13.7%: max response [10]

Nc1ccc(S(=O)(=O)O)cc1
8.69% and -7.04%: max response [10]
inactive: Potency [2] | Potency [3] | Potency [4] | Potency [5] | Potency [6] | Potency [7] | outcome [8] | outcome [11] | outcome [12] | activity change % (negative = inhibition) [13] -11.7% and 17.4% | Potency [14] | activation [15] 3.7% and 3.55% | Potency [20] | outcome [16] | Potency [17] | Potency [18] | max response [19] -3.61% and -1.3%

Clc1ccccc1-c1ccc2ncnc(NCCN3CCOCC3)c2c1
inactive: Potency [1]

Clc1cc(Cl)c(Cl)cc1Cl
4.21% and -11.5%: max response [10]
inactive: Potency [2] | Potency [3] | Potency [4] | Potency [5] | Potency [6] | Potency [7] | outcome [8] | outcome [9] | outcome [11] | outcome [12] | activity change % (negative = inhibition) [13] 5.68% and 7.52% | Potency [14] | activation [15] -2.65% and -1.28% | Potency [20] | outcome [16] | Potency [17] | Potency [18] | max response [19] 1.48% and 5.88%

CO[C@@H]1[C@@H](OC2OC(C)C(OC3CC(C)(O)C(OC(=O)CC(C)C)C(C)O3)C(N(C)C)C2O)[C@@H](CC=O)C[C@@H](C)C(=O)/C=C\C2O[C@H]2C[C@@H](C)OC(=O)C[C@H]1OC(C)=O (stereo not given in full)
inactive: Potency [1]

CC1(C)CC(N=C=O)CC(C)(CN=C=O)C1 (stereo not given)
inactive: Potency [2] | Potency [3] | Potency [5] | Potency [6] | Potency [7] | outcome [8] | outcome [9] | outcome [11] | outcome [12] | activity change % (negative = inhibition) [13] 2.27% and 3.24% | Potency [14] | activation [15] 0.263% and 0.482% | Potency [20] | outcome [16] | Potency [17] | Potency [18] | max response [19] 1.05% and -0.823%
0.0281% and -13.4%: max response [10]

CC(=O)OC/C=C(\C)CCC=C(C)C
4.32% and -5.25%: max response [10]
inactive: Potency [3] | Potency [4] | Potency [5] | Potency [6] | Potency [7] | outcome [8] | outcome [9] | outcome [11] | outcome [12] | activity change % (negative = inhibition) [13] 10.6% | Potency [14] | activation [15] -0.898% and 4.78% | Potency [20] | outcome [16] | Potency [17] | Potency [18] | max response [19] 1.82% and -1.93%
